Screening data as filed in PubChem BioAssay.
mHTT-CaM PPI inh = mutant huntingtin-calmodulin interaction inhibitors – biochemical, AlphaScreen, primary screen; P42858; AlphaScreen His-mHTT/GST-CaM binding, luminescence; inhibition, % at 15 µM; 190,000 tested, 3.6% active;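 note: 0% = both proteins with DMSO and 100% = one protein alone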
Pf apPOL block = Pf-apPOL inhibitors, biochemical, fluorescence; Plasmodium falciparum apicoplast DNA polymerase (apPOL); Recombinant Pf-apPOL, molecular beacon fluorescence, 1.5 h; inhibition, % at 10 µM; 210,000 tested, 0.25% active
* = called active by the depositor; . = not tested or not shown. Only some compounds are listed: those with a hit (about 3.6% of all), similar ones and a draw of the others. Cut-off read from the data, not from the text of the source: active = inhibition above about 50%; inactive = the rest.

SMILES	mHTT-CaM PPI inh	Pf apPOL block
O=C(Nc1nccs1)c1ccc(NC(=O)c2ccccc2[N+](=O)[O-])cc1	13	-3
CN(C)c1ccc(CNC(=O)C2CCCN(c3ccc(N4CCOCC4)nn3)C2)cc1 (stereo not drawn)	3	-4
O=C(Cc1cccs1)NCCOc1ccc(-c2ccccn2)nn1	100*	-2
OCCNc1nc(NCCc2cccs2)nc2c1cnn2-c1ccc(F)cc1	56*	-5
Cc1cc(Cl)ccc1N1CCN(C(=O)NC(C)(C)C)C(C)C1=O (stereo not drawn)	-7	-1
Nc1ccc(-c2ccc(S(=O)(=O)c3cccc(N)c3)cc2N)cc1	69*	4
O=C(NCCN1CCCC1)C1CCN(c2cccc(Br)c2)C1=O (stereo not drawn)	12	-3
CCCCNC(=O)c1cnn2c(C)c(Cc3ccc(Cl)cc3)c(C)nc12	11	-6
OC1CCN(CC2CC=CCC2)CC1 (stereo not drawn)	-4	2
COCCc1noc(COC2CCN(S(C)(=O)=O)CC2)n1	-4	-6
Cc1ccc(C2CC(c3ccccc3)=NN2C(=O)CCC(=O)O)cc1 (stereo not drawn)	6	5
CCCCN(C)Cc1c(O)ccc2c1OC(=Cc1cccc(OC)c1OC)C2=O	5	-4
O=C(COc1ccc(Cl)cc1)N1CCC(c2cnn(-c3cccc(F)c3)c2)CC1	6	-2
CCCOc1cccc(C(=O)NCc2ccccc2)c1	-14	-8
CCCc1[nH]nc(-c2ccccc2)c1NC(=O)C1CC1	13	-6
CC1(C)CCC(C)(C)c2cc3c(cc21)C(C)(C)CCC3(C)C	.	-8
O[C@@H]1C[C@H](c2ccc(Cl)cc2)N(CC2CCCCC2)C[C@H]1n1cc(C2CC2)nn1	-11	1
Cc1onc(-c2ccccc2Cl)c1C(=O)Nc1cccc(-c2cn3cccnc3n2)c1	16	-6
Cc1ccccc1CN1Cc2cccc3c2[C@H](C=CC3)CC1=O	100*	-3
Cc1noc(C)c1S(=O)(=O)N1CCC(CC(=O)NCc2cccnc2)CC1	-14	3
COc1ccc(OC)c(-n2cnc3cc(C(=O)NCc4cccnc4)ccc32)c1	14	0
Oc1c(C(Nc2ccccn2)c2ccc(Cl)cc2)ccc2cccnc12 (stereo not drawn)	100*	4
Cc1ccc2[nH]c3nc(NN)nnc3c2c1	47	-6
O=C(Nc1ccc(F)cc1F)c1ccc([N+](=O)[O-])cc1	-5	1
O=C(c1ccoc1)N1CCCC(c2ccnc(Nc3cccc(F)c3)n2)C1 (stereo not drawn)	72*	-2
SMILES	mHTT-CaM PPI inh	Pf apPOL block
COc1cccc(C(=O)Nc2nnc3ccccn23)c1	71*	-4
CC1CCC(NC(=O)C2(C)CCC(=O)N2Cc2ccc(F)cc2Cl)CC1 (stereo not drawn)	5	-5
Cn1nc(C(=O)NCc2ccc(F)cc2)c2c1CCN(C(=O)c1c(F)cccc1F)C2	9	-14
CCOc1ccc(C2N3CC4(C)CN2CC(C)(C3)C4O)cc1OC (stereo not drawn)	0	-3
COc1cc(-c2noc(C)c2/C=C/c2ccc(N)cc2)cc(OC)c1OC	53*	-5
Nc1ccc(C(=O)Nc2ccccc2)c(N)c1	95*	-12
COc1ccc(Cl)cc1S(=O)(=O)Nc1ccc2c(c1)NC(=O)C(C)(C)CO2	69*	-9
Cc1ccc(-c2n[nH]c3c2CN(C(=O)NCc2ccco2)CC3)cc1	64*	-1
COc1ccc([C@H]2C[C@@H](O)[C@H](n3cc(-c4ccc(F)cc4)nn3)CN2CC2CCCCC2)cc1	15	-2
COc1ccc(NC(=O)c2cc3c(n2C)CCN(Cc2ccc(C)cc2)C3)cc1OC	50*	-2
O=C(Cc1csc(-n2cccc2)n1)NCc1ccc2c(c1)OCO2	-4	28
Cc1nnc(N2C(=O)C(O)=C(C(=O)c3cccs3)C2c2ccccc2F)s1 (stereo not drawn)	31	-8
Cc1ccc(S(=O)(=O)N(/C=C2\Sc3ccccc3C2=O)c2ccc([N+](=O)[O-])cc2)cc1	60*	-2
Cc1cc(=O)oc(C)c1C(=O)NCc1cccs1	14	-11
COc1cc(OC)c2c(c1C(CCN1CCCC1)c1ccc(N(C)C)cc1)OC(=O)CC2c1ccc(N(C)C)cc1 (stereo not drawn)	100*	-10
Cc1ccc2oc(=O)c(C=C(O)c3ccc(Cl)cc3)nc2c1	4	-1
COc1ccccc1CNS(=O)(=O)c1ccc2[nH]c(=O)sc2c1	-1	-1
CCc1csc2nc(C)c(NC(=O)Cc3ccccc3C)c(=O)n12	-1	-1
O=C(COc1ccc(Cl)cc1)N1CCC(N2CCc3ccccc32)CC1	86*	-4
